Results on 52 compounds are retold here after PubChem BioAssay AID1030 (National Center for Advancing Translational Sciences (NCATS), 2008).

Among all 220,000 compounds or so, about 16,000 (7.3%) were called active. Another 25% or so got no clear call; they are omitted. Calls follow the shape of the dose curve; as a rule, active = well fitted inhibition curve with a large enough effect (not every such curve was filed as active); inconclusive = small, poorly fitted or top-dose-only effect, or another doubt; inactive = no such curve, though single readings can be large or run the other way. The list comes from a sample in which actives are over-represented; it also holds similar structures and randomly drawn compounds.
Potency is read from the fitted curve at half-maximal effect.

The target of this assay is Aldehyde dehydrogenase 1A1 (Homo sapiens) (UniProt P00352). Nature of the assay: qHTS Assay for Inhibitors of Aldehyde Dehydrogenase 1 (ALDH1A1).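 As to activity, negative = inhibition: plate controls were no enzyme wells and a reference inhibitor.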 To be noted: Purified ALDH1A1, NADH fluorescence, propionaldehyde substrate; series mostly up to 75.3 µM; activity, negative = inhibition: at the top concentration.
Chain of Aldehyde dehydrogenase 1A1 (Homo sapiens) (P00352 whole entry, looked up): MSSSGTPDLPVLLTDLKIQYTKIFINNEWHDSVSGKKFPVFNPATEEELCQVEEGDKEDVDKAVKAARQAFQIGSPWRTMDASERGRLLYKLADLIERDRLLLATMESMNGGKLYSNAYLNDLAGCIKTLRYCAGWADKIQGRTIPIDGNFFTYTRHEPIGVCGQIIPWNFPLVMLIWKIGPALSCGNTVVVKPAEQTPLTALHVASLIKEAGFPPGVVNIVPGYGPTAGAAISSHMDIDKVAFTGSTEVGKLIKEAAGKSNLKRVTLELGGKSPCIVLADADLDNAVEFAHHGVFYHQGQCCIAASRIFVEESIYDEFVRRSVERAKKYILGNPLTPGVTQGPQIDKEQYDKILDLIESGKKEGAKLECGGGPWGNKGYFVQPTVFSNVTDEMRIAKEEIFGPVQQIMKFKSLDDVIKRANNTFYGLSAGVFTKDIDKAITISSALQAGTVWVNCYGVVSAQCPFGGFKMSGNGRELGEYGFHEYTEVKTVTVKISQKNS
With `O=C(Nc1cc(S(=O)(=O)N2CCOCC2)ccc1Cl)c1cc(=O)c2ccccc2o1`, the “activity, negative = inhibition” value was -1.3% (inactive). Consider `Cn1c(CCCOc2ccc(Cl)cc2Cl)n[nH]c1=S`, for which the “activity, negative = inhibition” value is 9.75% (inactive).

Turning to `O=C(CN1CCN(c2ccccc2F)CC1)c1ccc2c(c1)OCO2`, the Potency was 14.1 µM (active). On to `COc1ccc(N2C(=O)CC(N3CCC(C(N)=O)CC3)C2=O)cc1` (configuration not stated), for which the Potency is 7.94 µM (active). Consider `COc1ccc(CCCc2nnc(SCc3nc4ccccc4c(=O)[nH]3)n2C)cc1`, for which the “activity, negative = inhibition” value was -1.66% (inactive). On the same count and under the same terms, under `COC(=O)c1c(NC(=O)CN(c2ccc(C)c(C)c2)S(C)(=O)=O)sc2c1CCCC2` stands -27.4% (inactive); under `C=CCC(CC=C)(C(N)=O)c1ccccc1`, 0.196% (inactive). On the same count and under the same terms, the figure for `CCOC(=O)n1c(SCC(=O)N(CC)CC)nc2ccccc21` is -7.08% (inactive). In the case of `COc1c2c(cc3occ(-c4ccc5c(c4)OCO5)c(=O)c13)OC(C)(C)C=C2`, the Potency was 14.1 µM (active).

As to `Cc1noc(C)c1CCC(=O)O`, the “activity, negative = inhibition” value was 13.5% (inactive). Same read-out and setting: under `COC(=O)c1ccc(COC(=O)c2cnccn2)cc1` stands 11.2% (inactive); under `CN(CCc1cn[nH]c1)C(=O)CC1C(=O)NCCN1Cc1cccc(Oc2ccccc2)c1` (configuration not stated), -9.91% (inactive). On the same count and under the same terms, the figure for `CCc1nnc(NC(=O)c2sc3nc(C)cc(COC)c3c2N)s1` is -6.62% (inactive). Regarding `Cc1ccccc1-c1ccc(C(=O)O)s1`, the activity, negative = inhibition is -7.43% [at 120 µM] (inactive). On the same count and under the same terms, under `CCn1c(CNS(=O)(=O)c2ccc(Cl)cc2)n[nH]c1=S` stands -6.02% (inactive); under `CCCC(C)C(=O)NCc1ccncc1` (configuration not stated), -0.695% (inactive).

For `COc1ccc(NC(=S)Nc2ccccc2Cl)cn1`, the “activity, negative = inhibition” value is 9.98% (inactive).

With `COc1ccc(C2C(C(=O)Nc3ccccc3OC)=C(C)Nc3nnnn32)c(OC)c1` (configuration not stated), the “activity, negative = inhibition” value is -14.3% (inactive). Still for that read-out and setting: the figure for `COc1ccc(-c2nn(-c3ccccc3)cc2CN2CCCO2)c(F)c1` is -7.57% (inactive); for `COCCN(C(=O)CCC(=O)Nc1nccs1)C(C(=O)NC(C)(C)C)c1ccc(Cl)cc1` (configuration not stated) it is 1.03% (inactive). On the same count and under the same terms, the figure for `O=C(CCN1C(=O)C2C3C=CC(C3)C2C1=O)Oc1ccc2ccccc2c1` (configuration not stated) is -9.74% (inactive); for `Cn1nnnc1SCc1cc(=O)[nH]c2ccccc12` it is -5.31% (inactive); for `COC(=O)C(C(=O)Nc1cccc(Cl)c1C)C1CCCC1` (configuration not stated) it is 7.44% (inactive). On to `C=CCNC(=O)COC(=O)CNC(=O)c1cc(Cl)cc([N+](=O)[O-])c1`, for which the “activity, negative = inhibition” value was -7.54% (inactive). Still for that read-out and setting: the figure for `Cc1ccccc1-c1nnc(SCC(=O)NCc2ccc3c(c2)OCO3)n1C` is -4.71% (inactive); for `Cc1cc(/C=N/n2cnnc2)c(C)n1-c1cccc(C(=O)O)c1` it is 41.2% (inactive); for `Cc1ccc(/C=N/NC(=O)Cn2nc(C)c(Br)c2C)o1` it is 1.11% (inactive). For `CC(=O)Nc1ccc(S(=O)(=O)N(C)c2ccc(OCC(=O)OCC(=O)N3CCCCC3)cc2)cc1`, the “activity, negative = inhibition” value was -2.1% (inactive). Regarding `NS(=O)(=O)c1ccc(N2C(=O)C3C4CC(C(Br)C4Br)C3C2=O)cc1` (configuration not stated), the “activity, negative = inhibition” value is 6.76% (inactive). On the same count and under the same terms, the figure for `O=C(Cn1c(N2CCN(C/C=C/c3ccccc3)CC2)nc2ccccc21)c1ccccc1` is 3.06% (inactive); for `CCCn1c(SCC(=O)N2CCc3ccccc32)nnc1-c1ccncc1` it is -2.33% (inactive). Regarding `CCC(C)CN1CCC(CO)(Cc2ccccc2Cl)CC1` (configuration not stated), the “activity, negative = inhibition” value was 6.32% (inactive).

In the case of `COc1cccc(CNC(=O)Cc2csc(Nc3nc(=S)[nH]c4ccccc34)n2)c1`, the “activity, negative = inhibition” value was 3.37% (inactive).

On to `COc1ccc(C(=O)Nc2cc(C)ccc2NC(=O)COc2ccccc2)cc1`, for which the Potency was 3.98 µM (active). As to `Cc1ccccc1-c1n[nH]c(=S)n1/N=C/c1ccc(-c2ccccc2Br)o1`, the Potency was 14.1 µM (active). Turning to `COC(=O)c1cc(C(=O)OCC(=O)Nc2cc(C)on2)cc([N+](=O)[O-])c1`, the “activity, negative = inhibition” value is 12.8% (inactive). On the same count and under the same terms, under `CCc1ccc(C2C(C#N)=C(N)Oc3n[nH]c(CC(=O)OC)c32)cc1` (configuration not stated) stands -2.99% (inactive). Take `O=C(Nc1ncc2c(n1)CC(c1ccco1)CC2=O)c1ccc(Cl)cc1` (configuration not stated): the Potency was 10 µM (active). Regarding `C=CCC1(CC=C)CCCN1C(=O)CC1C(=O)NCCN1Cc1ccccc1OC` (configuration not stated), the “activity, negative = inhibition” value is -3.44% (inactive).

As for `CC(Oc1cccc(NC(=O)c2cccs2)c1)C(=O)c1ccccc1` (configuration not stated), the “activity, negative = inhibition” value is 0.485% (inactive). With `COc1ccc(C(=O)COC(=O)c2ccc3ccccc3n2)cc1`, the Potency is 17.8 µM (active). In the case of `Cc1c(C(=O)Nc2cccc(Cl)c2)cn2c(nc3ccccc32)c1C#N`, the “activity, negative = inhibition” value was -8.77% (inactive). For `N#C/C(=C/c1cccc([N+](=O)[O-])c1)c1nnc2n1CCCCC2`, the Potency is 20 µM (active).

In the case of `Cc1ccc(C2NC(C(=O)O)CS2)cc1` (configuration not stated), the “activity, negative = inhibition” value is -0.706% (inactive). Same read-out and setting: under `CCOC(=O)N1CCN(C(=O)Cc2ccc(-n3c(=S)[nH]c4ccccc4c3=O)cc2)CC1` stands -10.4% (inactive). Turning to `COC(=O)C1C(=O)NCC1c1ccc(OC)cc1` (configuration not stated), the “activity, negative = inhibition” value is -7.46% (inactive). Same read-out and setting: the figure for `CC(=O)c1cc(C#N)c(SCC(=O)Nc2nccs2)nc1C` is 2.59% (inactive); for `CCOc1ccc(C2c3[nH]c4ccccc4c3CCN2Cc2cn(CC)nc2C)cc1` (configuration not stated) it is 6.43% (inactive). Take `S=C(c1ccc(-c2ccccc2)o1)N1CCCCC1`: the Potency was 3.55 µM (active). As for `CCCCNC(=O)Nc1c(C)cc(SC#N)cc1C`, the Potency is 0.562 µM (active).

In the case of `CCOC(=O)c1c(C)[nH]c(C2=NNC(=NC(C)COC)SC2)c1C` (configuration not stated), the Potency was 10 µM (active).

Turning to `Cc1ccnc(NC(=O)c2ccc(Cl)c([N+](=O)[O-])c2)c1`, the “activity, negative = inhibition” value was 2.29% (inactive).
